# T cruzi growth-1: inhibitors of T. cruzi proliferation; inhibition, % at 8.34 µM; 5.9% of 77,000 active; T. cruzi beta-gal in NIH3T3, GalScreen luminescence, 90 h; AID 624255;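 active = mean inhibition above about 93%, with at least 55% of replicates each passing it, limit read from the data, passing the limit was not always enough; inconclusive = only one of those two conditions holds; inactive = neither condition holds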
# Pf Dd2 growth: inhibitors of Plasmodium falciparum Dd2 growth. P. falciparum Dd2 growth, SYBR Green, 72 h; hits give low values. activity change, % at 10 µM. 2.3% of 94,000 active. AID 1159554; in the data active = activity change below about -80%; inconclusive = no clear call, values can overlap the other calls
# C diff HTS: inhibitors of Clostridium difficile growth; Clostridium difficile clinical isolate growth, OD600, 24 h; hits give low values; growth activity, negative = inhibition, % at 16 µg/mL (by protocol); 0.25% of 86,000 active; AID 1259249;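 active = mean growth activity at or below -80% and every replicate also at or below -80%; inconclusive = mean at or below -80% but some replicate above -80%; inactive = mean growth activity above -80%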
# T cruzi growth-2: blocks T. cruzi growth in NIH3T3 host cells; shares compounds with T cruzi growth-1; T. cruzi beta-gal in NIH3T3, GalScreen luminescence, 90 h; inhibition, % at 8.35 µM; 72% of 5,600 active;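 active = mean replicate inhibition above about 95% and at least 55% of replicates individually reaching it, limit read from the data; inconclusive = only one of the two criteria is met; inactive = neither criterion is met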
# T cruzi growth-3: blocks T. cruzi growth in NIH3T3 host cells. inhibition, % at 2.09 µM. T. cruzi beta-gal in NIH3T3, GalScreen luminescence, 90 h. 21% of 5,600 active. shares compounds with T cruzi growth-1. AID 651740;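 active = mean inhibition above about 95%, with at least 55% of replicates also reaching it, limit read from the data; inconclusive = meets just one of the two conditions; inactive = meets neither condition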
# NIH3T3 tox: NIH/3T3 (mouse) viability loss. cytotoxicity (signal decrease), % at 8.35 µM. 14% of 5,600 active. AID 651742. shares compounds with T cruzi growth-1. NIH/3T3 viability, CellTiter-Glo ATP luminescence, 90 h;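 active = mean signal decrease across replicates above about 35% based on untreated-well scatter, with enough replicates individually passing, limit read from the data; inconclusive = no rule stated though some were filed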
# 3T3 cytotox 2: NIH/3T3 (mouse) viability loss; inhibition, % at 24.9 µM; 56% of 5,600 active; NIH/3T3 viability, CellTiter-Glo ATP luminescence, 90 h; shares compounds with T cruzi growth-1;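 active = mean loss of cell viability signal at or above a set limit, and enough replicates individually reaching it; inconclusive = meets only the mean limit or only the replicate share; inactive = meets neither condition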
# A number is an active result; 0 = inactive; ? = inconclusive; - = no result shown. Sampled rows, rich in hits. Any-hit rate of the full collection: about 6.8%.
SMILES,T cruzi growth-1,Pf Dd2 growth,C diff HTS,T cruzi growth-2,T cruzi growth-3,NIH3T3 tox,3T3 cytotox 2
O=C(Cc1ccccc1)N1CC[C@@H]2[C@@H](CO)Nc3ccc(-c4ccc(F)cc4)cc3[C@@H]21,0,0,0,-,-,-,-
COc1ccc2c3c([nH]c2c1)[C@H](CO)N(Cc1ccncc1)CC31CN(C(=O)Cc2ccncc2)C1,-,0,0,-,-,-,-
C[C@@H]1CN([C@H](C)CO)C(=O)Cc2cc(NC(=O)C3CCCCC3)ccc2O[C@@H]1CN(C)C(=O)Nc1ccc(C(F)(F)F)cc1,0,0,0,-,-,-,-
C[C@H](CO)N1C[C@H](C)[C@H](CN(C)S(=O)(=O)c2cccc(F)c2)Oc2ncc(C#Cc3ccc(C(F)(F)F)cc3)cc2C1=O,?,0,0,101,109,0,36
COc1ccccc1NC(=O)Nc1ccc2c(c1)OC[C@@H](C)N(Cc1ccccc1C(=O)O)C[C@@H](C)[C@H](OC)CN(C)C2=O,0,0,-,-,-,-,-
Cc1ccc(-c2ccc3c(c2)O[C@@H](CN(C)Cc2ccncc2)[C@@H](C)CN([C@@H](C)CO)S3(=O)=O)cc1,120,0,0,0,0,64,90
C[C@@H]1CN([C@H](C)CO)C(=O)Cc2cc(NS(=O)(=O)c3cn(C)cn3)ccc2O[C@@H]1CN(C)C(=O)Nc1ccc(C(F)(F)F)cc1,0,0,0,-,-,-,-
CN(C)CC(=O)N1[C@H](C#N)[C@H](c2ccccc2-c2ccc(C(=O)N(C)C)cc2)[C@H]1CO,-,0,0,-,-,-,-
C[C@H]1CN([C@@H](C)CO)S(=O)(=O)c2ccc(Br)cc2O[C@H]1CN(C)Cc1ccccc1F,-,0,0,-,-,-,-
CC(C)CC#Cc1ccc2c(c1)O[C@H](CN(C)Cc1ccc(F)cc1)[C@H](C)CN([C@@H](C)CO)S2(=O)=O,0,0,0,-,-,-,-
CCCNC(=O)N1[C@H](CO)[C@@H](c2ccc(-c3cccc(OC)c3)cc2)[C@@H]1C#N,0,0,0,-,-,-,-
Cc1ccc(S(=O)(=O)N(C)C[C@H]2Oc3ncc(C#CCC(C)C)cc3C(=O)N([C@@H](C)CO)C[C@@H]2C)cc1,124,0,0,110,0,0,93
CCCC(=O)Nc1ccc2c(c1)OC[C@H](C)N(Cc1cccc(F)c1)C[C@H](C)[C@H](OC)CN(C)C2=O,0,0,-,-,-,-,-
O=C(Nc1nccs1)[C@H]1[C@H](CO)[C@H]2Cn3c(ccc(-c4ccccc4)c3=O)[C@H]2N1CC1CCCC1,98,0,0,106,0,0,64
C[C@H](CO)N1C[C@H](C)[C@H](CN(C)Cc2ccc(C(=O)Nc3ccccc3N)cc2)OCc2cnnn2CCCC1=O,106.0,0,0,108.0,0,0,0
COC(=O)c1ccc(CN2CC(=O)N3[C@H](C2)[C@@H](c2ccc(-c4ccccc4F)cc2)[C@@H]3CO)cc1,-,0,0,-,-,-,-
Cc1ccc(S(=O)(=O)Nc2ccc3c(c2)C(=O)N([C@H](C)CO)C[C@@H](C)[C@@H](CN(C)S(=O)(=O)c2ccc(F)cc2)OCCCC[C@@H](C)O3)cc1,-,0,0,-,-,-,-
C[C@H]1CN([C@@H](C)CO)S(=O)(=O)c2ccc(-c3cccc(F)c3)cc2O[C@H]1CN(C)S(=O)(=O)c1ccc(F)cc1,118,0,0,99,108,0,52
CC(C)NC(=O)N1CCCCN2[C@H](C1)[C@H](c1ccc(C#CC3CC3)cc1)[C@@H]2CO,0,0,0,-,-,-,-
COc1ccc(S(=O)(=O)N2CCCCN3[C@H](CO)[C@H](c4ccc(-c5cccnc5)cc4)[C@@H]3C2)cc1,104,0,0,104,0,0,42
C[C@H](CO)N1C[C@H](C)[C@@H](CN(C)C(=O)c2cc(Cl)cc(Cl)c2)OCc2ccccc2-c2c(n(C)c3ccccc23)C1=O,-,0,0,-,-,-,-
CCCN(C)C[C@H]1Oc2cc(C#Cc3cccc(F)c3)ccc2S(=O)(=O)N([C@@H](C)CO)C[C@H]1C,108.3,-,0,102.0,0,0,103.2
C[C@@H]1CCCCO[C@@H](CN(C)S(=O)(=O)c2ccc(F)cc2)[C@@H](C)CN([C@H](C)CO)C(=O)c2cc(NC(=O)CCC(F)(F)F)ccc2O1,0,-,0,-,-,-,-
C[C@H](CO)N1C[C@H](C)[C@H](CN(C)C(=O)Nc2cc(F)ccc2F)Oc2cc(-c3cccc(F)c3)ccc2S1(=O)=O,0,0,0,-,-,-,-
CCCc1cn(CC[C@@H]2CC[C@H](NS(=O)(=O)c3ccc(-c4ccccc4)cc3)[C@@H](CO)O2)nn1,0,0,0,-,-,-,-
SMILES,T cruzi growth-1,Pf Dd2 growth,C diff HTS,T cruzi growth-2,T cruzi growth-3,NIH3T3 tox,3T3 cytotox 2
CC(C)CC#Cc1ccc2c(c1)O[C@H](CN(C)C(=O)C1CCCCC1)[C@@H](C)CN([C@H](C)CO)S2(=O)=O,118,0,0,106,107,0,105
C[C@H](CO)N1C[C@H](C)[C@H](CN(C)S(=O)(=O)c2ccc(Cl)cc2)OCCCC[C@H](C)Oc2ccc(NC(=O)Nc3ccc4c(c3)OCO4)cc2C1=O,103.7,0,0,102.7,101.7,0,0
Cc1ccccc1S(=O)(=O)N[C@@H]1CC[C@H](CCNS(=O)(=O)c2cccc(F)c2)O[C@H]1CO,0,0,0,-,-,-,-
O=C(CC1CC1)Nc1ccc2c(c1)[C@@H]1C[C@H](CC(=O)N3CCc4ccccc4C3)O[C@@H](CO)[C@@H]1O2,0,0,0,-,-,-,-
C[C@@H]1CCCCO[C@@H](CN(C)C(=O)Nc2cccc3ccccc23)[C@H](C)CN([C@@H](C)CO)C(=O)c2cc(NS(=O)(=O)c3cccs3)ccc2O1,101,0,0,107,0,0,0
Cc1ccc(S(=O)(=O)Nc2ccc3c(c2)CC(=O)N([C@H](C)CO)C[C@H](C)[C@H](CN(C)S(=O)(=O)c2c(C)noc2C)O3)cc1,0,0,0,-,-,-,-
CCCN(C)C[C@@H]1Oc2cc(C#Cc3ccccc3F)ccc2S(=O)(=O)N([C@@H](C)CO)C[C@H]1C,?,0,0,107.0,0,0,104.8
C[C@H](CO)N1C[C@H](C)[C@@H](CN(C)Cc2ccc(-c3ccccc3)cc2)Oc2ccc(NS(=O)(=O)c3ccccc3)cc2C1=O,0,0,0,-,-,-,-
C[C@@H]1CCCCO[C@@H](CN(C)S(=O)(=O)c2ccc(Cl)cc2)[C@@H](C)CN([C@H](C)CO)C(=O)c2cc(NS(=O)(=O)c3ccc(F)cc3)ccc2O1,0,0,0,-,-,-,-
COc1ccc(NC(=O)Nc2cccc3c2O[C@H](CN(C)Cc2ccc(C(=O)Nc4ccccc4N)cc2)[C@@H](C)CN([C@H](C)CO)C3=O)cc1,-,-83,0,-,-,-,-
Cc1ccccc1-c1ccc([C@H]2[C@H](CO)N3CCCCN(S(=O)(=O)c4ccc(F)cc4)C[C@@H]23)cc1,111.9,0,0,99.7,109.6,?,103.8
Cc1noc(C)c1S(=O)(=O)Nc1ccc2c(c1)C(=O)N([C@H](C)CO)C[C@H](C)[C@@H](CN(C)Cc1ccc(C(=O)Nc3ccccc3N)cc1)OCCCC[C@@H](C)O2,-,?,0,-,-,-,-
CO[C@@H]1CN(C)C(=O)c2ccc(NS(=O)(=O)c3cn(C)cn3)cc2OC[C@@H](C)NC[C@H]1C,0,0,-,-,-,-,-
C[C@H](CO)N1C[C@H](C)[C@H](CN(C)S(=O)(=O)c2cn(C)cn2)OCCCC[C@H](C)Oc2ccc(NS(=O)(=O)c3ccc(Cl)cc3)cc2C1=O,0,0,0,-,-,-,-
C[C@@H]1CN([C@@H](C)CO)C(=O)Cc2cc(NS(=O)(=O)c3ccc(Cl)cc3)ccc2O[C@@H]1CN(C)C(=O)Nc1ccc2c(c1)OCO2,0,0,-,-,-,-,-
C[C@@H]1CN([C@@H](C)CO)C(=O)c2cc(NS(=O)(=O)c3ccc(Cl)cc3)ccc2O[C@@H]1CN(C)Cc1ccc(C(=O)Nc2ccccc2N)cc1,105.6,?,0,108.2,0,0,61.8
COCC#Cc1ccc2c(c1)O[C@H](CN(C)Cc1ccc(F)cc1)[C@H](C)CN([C@H](C)CO)S2(=O)=O,0,0,0,-,-,-,-

# Screens as filed in PubChem BioAssay.
